From publication PMC9911399, “Two distinct binding modes provide the RNA-binding protein RbFox with extraordinary sequence specificity” come the findings set out here.

T1: RBFOX1 RRM (Homo sapiens, UniProt Q9NWB1 109-208)
T1 sequence: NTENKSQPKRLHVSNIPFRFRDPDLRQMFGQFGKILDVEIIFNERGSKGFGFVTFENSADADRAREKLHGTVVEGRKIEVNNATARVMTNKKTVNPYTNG

B1: UCAAUCC (DNA:RNA)
RNA: GGGAGACCGGAAUUCAGAUUGUCCUCAAUCCUUAAAUCCCGUCGUAGCCACCA
DNA 1: CAATCTGAATTCCGGTCTCCC
DNA 2: TGGTGGCTACGACGGGATT
B2: UAUUGCC (DNA:RNA)
RNA: B1 RNA with C26A, A27U, A28U, U29G
DNA 1: CAATCTGAATTCCGGTCTCCC
DNA 2: TGGTGGCTACGACGGGATT
B3: UGUUAGC (DNA:RNA)
RNA: B1 RNA with C26G, A27U, A28U, U29A, C30G
DNA 1: CAATCTGAATTCCGGTCTCCC
DNA 2: TGGTGGCTACGACGGGATT
B4: GACUGAA (DNA:RNA)
RNA: GGGAGACCGGAAUUCAGAUUGUCCGACUGAAUUAAAUCCCGUCGUAGCCACCA
DNA 1: CAATCTGAATTCCGGTCTCCC
DNA 2: TGGTGGCTACGACGGGATT
B5: UUCAGCC (DNA:RNA)
RNA: B1 RNA with C26U, A27C, U29G
DNA 1: CAATCTGAATTCCGGTCTCCC
DNA 2: TGGTGGCTACGACGGGATT
B6: ACCUUCG (DNA:RNA)
RNA: B1 RNA with U25A, A27C, A28U, C31G
DNA 1: CAATCTGAATTCCGGTCTCCC
DNA 2: TGGTGGCTACGACGGGATT
B7: ACCUAAG (DNA:RNA)
RNA: B4 RNA with G25A, A26C, G29A, A31G
DNA 1: CAATCTGAATTCCGGTCTCCC
DNA 2: TGGTGGCTACGACGGGATT
B8: UUACAAU (DNA:RNA)
RNA: B1 RNA with C26U, A28C, U29A, C30A, C31U
DNA 1: CAATCTGAATTCCGGTCTCCC
DNA 2: TGGTGGCTACGACGGGATT
B9: GAUUGAC (DNA:RNA)
RNA: B4 RNA with C27U, A31C
DNA 1: CAATCTGAATTCCGGTCTCCC
DNA 2: TGGTGGCTACGACGGGATT
B10: UAGUCCU (DNA:RNA)
RNA: B4 RNA with G25U, C27G, G29C, A30C, A31U
DNA 1: CAATCTGAATTCCGGTCTCCC
DNA 2: TGGTGGCTACGACGGGATT
B11: GUACGUA (DNA:RNA)
RNA: B4 RNA with A26U, C27A, U28C, A30U
DNA 1: CAATCTGAATTCCGGTCTCCC
DNA 2: TGGTGGCTACGACGGGATT
B12: CUUUCCU (DNA:RNA)
RNA: B4 RNA with G25C, A26U, C27U, G29C, A30C, A31U
DNA 1: CAATCTGAATTCCGGTCTCCC
DNA 2: TGGTGGCTACGACGGGATT
B13: GUCUCGA (DNA:RNA)
RNA: B4 RNA with A26U, G29C, A30G
DNA 1: CAATCTGAATTCCGGTCTCCC
DNA 2: TGGTGGCTACGACGGGATT
B14: UCGUCGG (DNA:RNA)
RNA: B1 RNA with A27G, A28U, U29C, C30G, C31G
DNA 1: CAATCTGAATTCCGGTCTCCC
DNA 2: TGGTGGCTACGACGGGATT
B15: CGCUCGG (DNA:RNA)
RNA: B4 RNA with G25C, A26G, G29C, A30G, A31G
DNA 1: CAATCTGAATTCCGGTCTCCC
DNA 2: TGGTGGCTACGACGGGATT
B16: UCCUCGA (DNA:RNA)
RNA: B4 RNA with G25U, A26C, G29C, A30G
DNA 1: CAATCTGAATTCCGGTCTCCC
DNA 2: TGGTGGCTACGACGGGATT
B17: UGCUCGA (DNA:RNA)
RNA: B4 RNA with G25U, A26G, G29C, A30G
DNA 1: CAATCTGAATTCCGGTCTCCC
DNA 2: TGGTGGCTACGACGGGATT
B18: CGGCUCG (DNA:RNA)
RNA: B1 RNA with U25C, C26G, A27G, A28C, C31G
DNA 1: CAATCTGAATTCCGGTCTCCC
DNA 2: TGGTGGCTACGACGGGATT
B19: UCGUCGA (DNA:RNA)
RNA: B4 RNA with G25U, A26C, C27G, G29C, A30G
DNA 1: CAATCTGAATTCCGGTCTCCC
DNA 2: TGGTGGCTACGACGGGATT
B20: GGCUCGA (DNA:RNA)
RNA: B4 RNA with A26G, G29C, A30G
DNA 1: CAATCTGAATTCCGGTCTCCC
DNA 2: TGGTGGCTACGACGGGATT
B21: UGCUCGG (DNA:RNA)
RNA: B4 RNA with G25U, A26G, G29C, A30G, A31G
DNA 1: CAATCTGAATTCCGGTCTCCC
DNA 2: TGGTGGCTACGACGGGATT
B22: ACAGCUC (DNA:RNA)
RNA: B1 RNA with U25A, A28G, U29C, C30U
DNA 1: CAATCTGAATTCCGGTCTCCC
DNA 2: TGGTGGCTACGACGGGATT
B23: CUAUCUG (DNA:RNA)
RNA: B4 RNA with G25C, A26U, C27A, G29C, A30U, A31G
DNA 1: CAATCTGAATTCCGGTCTCCC
DNA 2: TGGTGGCTACGACGGGATT
B24: UAAGCGA (DNA:RNA)
RNA: B4 RNA with G25U, C27A, U28G, G29C, A30G
DNA 1: CAATCTGAATTCCGGTCTCCC
DNA 2: TGGTGGCTACGACGGGATT
B25: GGUCAGA (DNA:RNA)
RNA: B4 RNA with A26G, C27U, U28C, G29A, A30G
DNA 1: CAATCTGAATTCCGGTCTCCC
DNA 2: TGGTGGCTACGACGGGATT
B26: CAUUUGG (DNA:RNA)
RNA: B4 RNA with G25C, C27U, G29U, A30G, A31G
DNA 1: CAATCTGAATTCCGGTCTCCC
DNA 2: TGGTGGCTACGACGGGATT
B27: GACUAUC (DNA:RNA)
RNA: B4 RNA with G29A, A30U, A31C
DNA 1: CAATCTGAATTCCGGTCTCCC
DNA 2: TGGTGGCTACGACGGGATT
B28: AAAGUAC (DNA:RNA)
RNA: B1 RNA with U25A, C26A, A28G, C30A
DNA 1: CAATCTGAATTCCGGTCTCCC
DNA 2: TGGTGGCTACGACGGGATT
B29: AAAACUA (DNA:RNA)
RNA: B4 RNA with G25A, C27A, U28A, G29C, A30U
DNA 1: CAATCTGAATTCCGGTCTCCC
DNA 2: TGGTGGCTACGACGGGATT
B30: GAUCUCU (DNA:RNA)
RNA: B4 RNA with C27U, U28C, G29U, A30C, A31U
DNA 1: CAATCTGAATTCCGGTCTCCC
DNA 2: TGGTGGCTACGACGGGATT
B31: UUAAGUU (DNA:RNA)
RNA: B1 RNA with C26U, U29G, C30U, C31U
DNA 1: CAATCTGAATTCCGGTCTCCC
DNA 2: TGGTGGCTACGACGGGATT

Positions count from the first letter of the chain named. In all, about 16,000 sequences were measured (“ka relative to ugcaugu”: median about 0.0091, highest 2% from about 0.032 on). The entries come from a sample that favours the highest values as a whole.

In this experiment the target is T1, RBFOX1 RRM. The experiment is described as follows: EMSA; HiTS-Eq, 1 nM pool, 10 min; buffer printed only for the single-RNA assays: 10 mM Tris pH 7.5, 150 mM NaCl, 3.4 mM EDTA, 0.001% NP-40, 30 C. As to conditions: tags: His6 N-terminal (pET28a); label: 5' 32P. In short, it runs like this:
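Purified RbFox RRM, wild type or mutant, was incubated for 10 min in 50 µL with 1 nM of a 5′-radiolabelled RNA pool carrying 7 randomized nucleotides, whose flanks were annealed to DNA oligonucleotides, over a series of increasing protein concentrations. Unbound RNA was resolved on 8% native PAGE, cut out, reverse-transcribed, barcoded by PCR and sequenced on an Illumina HiSeq 2500. Relative association constants were derived from changes in read counts for each RNA species versus the control reaction and normalised to the cognate motif.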
For orientation: A gel shift assay detects complexes by their altered migration in electrophoresis.
Take B1: the binding signal was 0.00161 KA relative to UGCAUGU. Consider B2, for which the binding signal is 0.012 KA relative to UGCAUGU. On to B3, for which the binding signal was 0.0176 KA relative to UGCAUGU. B4: the binding signal was 0.0274 KA relative to UGCAUGU. For the molecule B5, the binding signal was 0.0103 KA relative to UGCAUGU.

For B6, the binding signal was 0.00839 KA relative to UGCAUGU. In the case of B7, the binding signal was 0.00359 KA relative to UGCAUGU. On to B8, for which the binding signal was 0.00107 KA relative to UGCAUGU. For B9, the binding signal was 0.0228 KA relative to UGCAUGU. As for B10, the binding signal was 0.00776 KA relative to UGCAUGU.

As for B11, the binding signal was 0.0085 KA relative to UGCAUGU.

Consider B12, for which the binding signal was 0.0054 KA relative to UGCAUGU.

B13: the binding signal is 0.0166 KA relative to UGCAUGU. In the case of B14, the binding signal is 0.0171 KA relative to UGCAUGU. Turning to B15, the binding signal is 0.0166 KA relative to UGCAUGU. With B16, the binding signal was 0.00976 KA relative to UGCAUGU. B17: the binding signal is 0.0363 KA relative to UGCAUGU. Turning to B18, the binding signal is 0.0112 KA relative to UGCAUGU. As for B19, the binding signal is 0.014 KA relative to UGCAUGU.

For the molecule B20, the binding signal is 0.033 KA relative to UGCAUGU. Turning to B21, the binding signal is 0.0361 KA relative to UGCAUGU. Regarding B22, the binding signal is 0.00303 KA relative to UGCAUGU.

B23: the binding signal is 0.00983 KA relative to UGCAUGU. On to B24, for which the binding signal is 0.0108 KA relative to UGCAUGU.

For the molecule B25, the binding signal is 0.00171 KA relative to UGCAUGU. As for B26, the binding signal was 0.014 KA relative to UGCAUGU.

B27: the binding signal is 0.00429 KA relative to UGCAUGU.

As for B28, the binding signal was 0.00371 KA relative to UGCAUGU. Under B29 stands 0.00178 KA relative to UGCAUGU; under B30, 0.0194 KA relative to UGCAUGU; under B31, 0.0109 KA relative to UGCAUGU.
